Consider 39 compounds from PubChem BioAssay (NCI).

The panel holds about 83,000 compounds, 20% with a hit somewhere; the sample as a whole holds those more often.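 Cell lines were cultured in 96-well plates, exposed to a single compound concentration, and assessed for percent growth 48 hours later.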 Activity calls are given as the source filed them. How the source made its calls: active means growth percent below 10; inactive means the rest.

This experiment concerns HL-60(TB) leukemia. In words: NCI-60 one-dose screen, 48 h (100 = growth as untreated, 0 = no growth, -100 = all killed). The following applies: 10 µM unless noted.
Take `C#C[C@]1(O)CC[C@H]2[C@@H]3CC=C4c5nc(Nc6ccccn6)sc5CC[C@]4(C)[C@H]3CC[C@@]21C`: the growth is 10.6% (inactive).
As for `NC(=O)Nc1ccc2ncnc(Nc3ccc(Cl)cc3)c2c1`, the growth was 99.9% (inactive).
Consider `N#Cc1c(N)nc2c(c1N)C(c1ccc(F)cc1)c1ccc(N)cc1O2` (centres undefined), for which the growth was 110% (inactive).
In the case of `COc1cnc2c(c1)C(=O)c1c-2n(CCCNCCN2CCOCC2)c(=O)c2cc([N+](=O)[O-])ccc12`, the growth is -15.7% (active).
Turning to `O=C(Nc1cccc(C2=NCCN2)c1)c1ccc(-c2ccc(C(=O)Nc3cccc(C4=NCCN4)c3)cc2)cc1`, the growth was 16% (inactive).
For the compound `Cc1nn(-c2ccccc2)c(-n2ccnc2)c1/C=N/Nc1nc(-c2ccc(F)cc2)cs1`, the growth is 94.4% (inactive).
Under `CCN(CC)/C([O-])=c1\cccc\c1=C1\N=C(c2ccccc2)N=C1[n+]1ccc(-c2ccccc2)cc1` stands 92.2% (inactive).
On to `CC(C(=O)n1cc(-c2ccccc2)c(-c2ccccc2)c1)c1ccccc1` (centres undefined), for which the growth is 106% (inactive).
Under `Nc1n[nH]c2cc(F)c([C@@H]3Nc4ccc5[nH]ncc5c4[C@H]4C5CCC(C5)[C@@H]34)cc12` (some centres undefined) stands -22.4% (active).
Turning to `CSc1ccc2c(c1)C(N1CCN(C)CC1)Cc1ccccc1S2` (centres undefined), the growth is 52.7% (inactive).
Turning to `COc1cc(Oc2cc(-c3cccnc3)ccc2NC(=O)Nc2ccc(F)cc2F)cc(OC)c1OC`, the growth was 91.3% (inactive).
Turning to `CCN1CCN(C(=O)[C@]23CC[C@@H](C)[C@H](C)[C@@H]2C2=CC[C@@H]4[C@@]5(C)CCC(=O)C(C)(C)[C@@H]5CC[C@@]4(C)[C@]2(C)CC3)CC1`, the growth is -44.6% (active).
Regarding `COc1cc2c3c(c1)nc(C)n3CCC2`, the growth was 99.7% (inactive).
Under `COc1ccc(-c2cc3c(nn2)-c2ccccc2C3=O)cc1` stands 57.4% (inactive).
On to `Nc1nc(N)c2nc(-c3cccc(O)c3)c(-c3cccc(O)c3)nc2n1`, for which the growth is 120% (inactive).
Next, `C=CC(=O)OC1CCC(C(C)(C)CC)CC1` (centres undefined): 84% (inactive).
In the case of `O=C(/C=C/C(=O)c1ccccc1)c1ccccc1`, the growth was 57.3% (inactive).
Next, `CCSc1sc(-c2ccc(C)cc2)nc1[P+](c1ccccc1)(c1ccccc1)c1ccccc1`: -47% (active).
`CC1(C)CC[C@]2(C(=O)N3CCOCC3)CC[C@]3(C)C(=CC[C@@H]4[C@@]5(C)CC[C@H](OC(=O)c6cccnc6)C(C)(C)[C@@H]5CC[C@]43C)[C@@H]2C1`: the growth was 45.4% (inactive).
In the case of `Cc1ccc(NC(=O)c2sc3nc(C)c(C(O)c4ccccc4)cc3c2N)cc1` (centres undefined), the growth is -47.5% (active).
Consider `CC(=O)C1C(=O)C(=O)N(c2ccc(Cl)c(Cl)c2)C1=O` (centres undefined), for which the growth was 98.6% (inactive).
With `CCCCCCCCCCCCCCCCCC1=NCCCN1CCO`, the growth was 106% (inactive).
As to `Cc1nnc(NC/C=C/c2ccccc2)s1`, the growth was 98% (inactive).
With `CC(C)(C)[Si](C)(C)OC1[C@@H](O[Si](C)(C)C(C)(C)C)[C@@H](CNC(=O)NC(=O)NC(=O)CCl)O[C@H]1n1cnc2c(NC(=O)Nc3ccccc3)ncnc21` (some centres undefined), the growth was 19.7% (inactive).
Consider `O=C1Nc2ccc(Cl)cc2/C1=C\c1c(-c2ccc(F)cc2)nc2ccccn12`, for which the growth is -37.7% (active).
`C=CCc1c(O)c(C(=O)/C=C/c2ccccc2)c(OC)c2ccoc12`: the growth was 36.3% (inactive).
As to `C=C1C(=O)O[C@H]2[C@H]1CC/C(COC(=O)NCc1ccc(OC)c(OC)c1)=C\CC[C@@]1(C)O[C@@H]21`, the growth was 35.8% (inactive).
Consider `CCOc1ccc(-c2cnnn2-c2nonc2-n2cccc2)cc1`, for which the growth is -23.8% (active).
Take `CCOC(=O)c1csc(NC(=O)COc2ccc(/C=C3\Oc4ccccc4C3=O)cc2)n1`: the growth is 7.24% (active).
Take `CC1(C)CC[C@]2(C(=O)N3CCOCC3)CC[C@]3(C)C(=CC[C@@H]4[C@@]5(C)C/C(=C/c6ccncc6)C(=O)C(C)(C)[C@@H]5CC[C@]43C)[C@@H]2C1`: the growth is -37.6% (active).
Next, `CN(C)S(=O)(=O)c1cccc(C(=O)Nc2nc(-c3ccc(F)c(F)c3)cs2)c1`: 61.1% (inactive); `Cc1ccc(S(=O)(=O)c2ccccc2)cc1`: 12.8% (inactive); `O=c1oc2ccc(-c3ccc(F)cc3F)cc2c(=O)n1-c1cccc(C(F)(F)F)c1`: -33.3% (active).
In the case of `COC(=O)c1nc(=S)[nH]c(C(=O)OC)c1C(=O)c1ccccn1`, the growth was 97.9% (inactive).
Turning to `COc1ccc2nc3cc(Cl)ccc3c(N3CCN(c4nccc(Nc5ccc(Cl)cc5)n4)CC3)c2c1`, the growth is 48% (inactive).
As to `Nc1nc(Nc2ccccc2)c(C=Nc2ccccc2)c(=O)[nH]1`, the growth is 98.9% (inactive).
Next, `Cc1ccc(-c2cnc3sc4ccc(Cl)cc4n23)cc1`: 90.5% (inactive); `Nc1ccc2cc(Br)c3ccccc3c2c1`: 45.6% (inactive).
Under `N#Cc1ncc(-c2ccc(C(F)(F)F)cc2)c(NCc2cc(C(F)(F)F)cc(C(F)(F)F)c2)n1` stands -0.911% (active).
